Experimental data as given in PubChem BioAssay (NCI).
“And” between values parts separate entries of the source, which are not always exact repeats. Identical values can stand only once. This is part of a sample that, as a whole, favours compounds with a hit. Of some 79,000 tested, about 15% had one in any assay. Unmarked numbers belong to inactive results. The source made the active and inactive calls. Rule as the data show it: active = growth inhibition above about 70%; inactive = the rest. Where a SMILES comes first, the peptide text is derived from it. The star is where a group is joined. Boc = CC(C)(C)OC(=O)*

How the values were obtained:
[1] = NCI Yeast Anticancer Drug Screen. Data for the rad50 strain (AID 155);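 also: 0% = growth of vehicle-only cultures of the same strain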; conditions: S. cerevisiae rad50 strain growth inhibition, stronger effect = higher value; at 50.0 µM unless noted
Procedure, shortened: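 Cells are treated with compound, grown, and their growth is then scored against vehicle-only cultures of the same repair-deficient yeast strain.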

[2] = NCI Yeast Anticancer Drug Screen. Data for the mec2-1 strain (AID 157); conditions: S. cerevisiae mec2-1 strain, stronger effect = higher value; at 50.0 µM unless noted
Procedure, shortened: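 Using mec2-1 yeast: add compound, measure growth, express inhibition versus vehicle-treated cultures.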

[3] = NCI Yeast Anticancer Drug Screen. Data for the sgs1 mgt1 strain (AID 161);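 also: 0% = growth of cultures given vehicle only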; conditions: S. cerevisiae sgs1 mgt1 strain, stronger effect = higher value; at 50.0 µM unless noted
Procedure, shortened: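 Yeast cells carrying a defined DNA-repair defect were exposed to test compounds. Growth inhibition was measured relative to vehicle-treated controls.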

[4] = NCI Yeast Anticancer Drug Screen. Data for the cln2 rad14 strain (AID 165);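 also: 0% = growth equal to vehicle treated cultures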; conditions: S. cerevisiae cln2 rad14 strain, stronger effect = higher value; at 50.0 µM unless noted
Procedure, shortened: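 Yeast strain cln2 rad14, bearing defects in cell cycle control and DNA repair, serves as the test system; values reflect growth inhibition compared with vehicle.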

[5] = NCI Yeast Anticancer Drug Screen. Data for the bub3 strain (AID 167); conditions: S. cerevisiae bub3 mutant strain, stronger effect = higher value; at 50.0 µM unless noted
Procedure, shortened: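 Part of a panel of yeast mutants defective in DNA damage repair or cell cycle regulation. Each strain is grown with compound, and inhibition is calculated relative to solvent-treated cultures.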

[6] = NCI Yeast Anticancer Drug Screen. Data for the mlh1 rad18 strain (AID 175); conditions: S. cerevisiae mlh1 rad18 strain growth inhibition, stronger effect = higher value; at 50.0 µM unless noted
Procedure, shortened: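 Steps: expose repair-defective yeast to compound; measure growth; express inhibition against vehicle-treated controls.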

| Compound | growth inhibition [1] | growth inhibition [2] | growth inhibition [3] | growth inhibition [4] | growth inhibition [5] | growth inhibition [6] |
| --- | --- | --- | --- | --- | --- | --- |
| COC(=O)C(=O)C1(c2ccccc2)C(=O)C(c2ccccc2)=CC1O (centres undefined) | 15.3% | 10.5% | 10.1% | 0.7% | 8.4% | 18.6% |
| CCCCCCCCCCCCN1CCCC(O)C1 (centres undefined) | 66.8% | 60.8% | 74.4% (active) | 56.4% | 70.6% (active) | 78.1% (active) |
| CC(C)=CC1C(C(=O)Oc2ccccc2C(C)C)C1(C)C (centres undefined) | -3.8% | -11.2% | 2.6% | -22.6% | -27% | 4.6% |
| COc1c(Cl)cc(C(c2cc(Cl)c(OC)c(Cl)c2)C(Cl)(Cl)Cl)cc1Cl | -11.7% | -16.4% | -13% | -23.7% | -3.95% | 10.4% |
| CN(C)CCCNC(=O)CCNC(=O)c1cc(NC(=O)c2cc(NC(=O)c3cc(NC(=O)CCCNC(=O)c4cc(NC(=O)c5cc(NC(=O)c6nccn6C)cn5C)cn4C)cn3C)cn2C)cn1C | 7.55% | -14.8% | -2% | -1.35% | 4% | -25.3% |
| BrCC(Br)C1OCCCO1 (centres undefined) | 18.4% | 18.1% | 38.4% | 22.4% | 5.25% | 34.6% |
| CCN(c1ccccc1)S(=O)(=O)C(C)S(=O)(=O)N(CC)c1ccccc1 | -1.05% | -10.5% | -1.2% | -19.8% | 2.2% | -6.85% |
| Fc1c(F)c(-c2c(F)c(F)c(S)c(F)c2F)c(F)c(F)c1S | -1.15% | 3.75% | 21.3% | 3.05% | 0.7% | -21.9% |
| CN(CCOC(=O)Nc1ccccc1)N=O | 9.35% | -9.35% | 0.75% | -15.4% | 7.7% | -3% |
| NC(=S)C(=S)N=Cc1c(O)c2ccccc2oc1=O | 39.3% | 29.9% | 63.1% | 18.9% | 23.1% | 40.5% |
| COC1CCC2C3CCC(C3)C12 (centres undefined) | 26.9% | -2% | 6.4% | 5.05% | -12.9% | -10.2% |
| O=c1[nH]c(=O)n(C2CC(O)C(CO)O2)cc1C#Cc1c(F)c(F)c(F)c(F)c1F (centres undefined) | -17.2% | -11.7% | -16.4% | 11.8% | -13.8% | 2.2% |
| Cc1ccc(/C=C2\NC(=S)NC2=O)cc1 | -0.15% | -18.9% | -1.9% | -21.4% | -23.4% | -41.4% |
| COc1ccc2c(CSc3ncnc4nc[nH]c34)cc(=O)oc2c1 | 12.4% | 21.8% | 13.1% | -14.7% | 25.4% | 34.9% |
| ON=C(c1ccccn1)c1ccccn1 | 11.1% | -7.6% | 7.05% | 4.35% | -8.25% | 3.8% |
| O=C(O)c1ccccc1SCCO | -1.95% | 18% | 25.3% | 47.8% | -22.4% | -3.8% |
| Oc1ccc(-c2nc(-c3cccnc3)c(-c3ccc(F)cc3)[nH]2)cc1 | 5.2% | -13.7% | 12.8% | 8.55% | 12.5% | 57.8% |
| C[N+]1(Cc2csc(-c3ccc(Cl)cc3)n2)CCCC1 | -12.5% | -23.1% | 4.55% | 9.75% | -5.7% | -11.7% |
| O=C1NC(N/N=C\C(O)C(O)C(O)C(O)CO)=N/C1=C/c1ccc(Cl)cc1 (centres undefined) | 28.1% and 32% | 8.95% and 15.7% | 1.45% and 10.8% | -0.6% and 13.4% | -0.2% and 6.45% | 10.6% and 9.2% |
| CN(C)C(Cc1cnc[nH]1)C(=O)N1CCCC1C(N)=O (centres undefined) | -22.4% | -45.8% | -9.65% | -0.8% | -20.8% | 5.85% |

| Compound | growth inhibition [1] | growth inhibition [2] | growth inhibition [3] | growth inhibition [4] | growth inhibition [5] | growth inhibition [6] |
| --- | --- | --- | --- | --- | --- | --- |
| c1cc(-c2ncc[nH]2)ccn1 | -6.9% | -12.2% | -4.25% | -4.05% | 6.1% | -8.2% |
| COc1cc(OC)c2c(c1)C(C)(C)CCC2(C)C | 9.2% | 2.9% | -7.45% | -23.4% | 16.2% | 4.4% |
| CCN1CCNC(c2ccccc2)C1(C)C (centres undefined) | -2.35% | -5.45% | -10% | -15.7% | -5.95% | 3.4% |
| Cc1nc(SCC(=O)Nc2ccccc2)c2sc(=S)n(-c3ccccc3)c2n1 | -45.9% | -10.2% | -0.05% | -5.35% | -19.9% | -18.4% |
| N#CC1=C(NC(N)=O)CCCC1 | -0.7% | 36.7% | 10.7% | 35.3% | 10.1% | 5.45% |
| CCOC(=O)C12CCCC1(O)N(NC(N)=O)C(C)=C2C(=O)OC (centres undefined) | 10.2% | -5.1% | 3.05% | -69.1% | -11.9% | 6.2% |
| N#C/C(=C/n1c(=S)[nH]c2ccccc21)C(N)=O | -30.3% | -38.6% | -19.2% | -12.4% | -7.25% | -14.6% |
| COc1ccc(-c2oc(=O)cc(-c3ccccc3)c2-c2ccccc2)cc1 | 22.6% | -11.6% | 16.2% | 4.2% | -3.55% | 14.7% |
| O=C1CSC(c2ccc(F)cc2F)N1c1nncs1 (centres undefined) | 13.4% | -3.7% | 22.8% | -35.2% | -23.8% | 24.2% |
| COC(=O)C(Cc1c[nH]c2ccccc12)NC(=O)C(Cc1c[nH]c2ccccc12)NC(=O)C(Cc1c[nH]c2ccccc12)NC(=O)C(Cc1c[nH]c2ccccc12)NC(=O)C(Cc1c[nH]c2ccccc12)NC(=O)C(Cc1c[nH]c2ccccc12)NC(=O)OC(C)(C)C (centres undefined) (Boc-WWWWWW-OMe; configuration not given here) | -6.8% | -12.7% | -18.4% | 7.25% | 8.25% | 16.4% |
| CSc1ccc(C(C)=O)cc1 | 13.6% | 5.9% | 5.95% | 4.6% | 1.55% | 3% |
| COC1OC2COC(C)(C)OC2C2OC(C)(C)OC12 (centres undefined) | 1.15% | 5.35% | 6.45% | -6.25% | -18.4% | 16.3% |
| O=C(O)C1CC1c1ccc2c(c1)OCO2 (centres undefined) | -11.8% | -10.4% | 7.2% | -34% | -33.9% | 1.35% |
| COc1cc2c(cc1OC)C1CC3(CCN1CC2)CC(=O)NC3=O (centres undefined) | -8.65% | -5.5% | -4.75% | -78.8% | -11.9% | 1.35% |
| O=[N+]([O-])c1ccc(CC(Cl)c2ccccc2)cc1 (centres undefined) | 40.8% | 2.35% | 39.5% | -19.1% | 29.8% | 63% |
| CC(C)(C)c1ccncc1 | 8.45% | 16.1% | -16.4% | -10.2% | 5.15% | -4.65% |
| COc1cc2c(cc1OC)C(=O)c1nccc3ccc(OC)c(c13)O2 | -0.35% | 17.1% | 23.3% | 4.75% | 16.6% | 16.6% |
| COC(=O)C1(C)CCCC2(C)C1CCC1(O)C(O)C(C(C)C)=CCC21 (centres undefined) | 4.3% | -2.35% | 2.55% | -2.25% | -1.95% | 20.2% |
| C(=Nc1cccnc1)c1ccc(C=Nc2cccnc2)cc1 | 21.9% | 37.5% | 30.3% | 25.1% | 33.8% | 33% |
